# The panel holds about 83,000 compounds, 20% with a hit somewhere; the sample as a whole holds those more often.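 For each line, cells grew in 96-well plates with the test compound present at a single concentration for 48 hours.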 Unmarked numbers belong to inactive results. Calls of active or inactive are those of the source. The calls were made as follows: active = growth percent below 10; inactive = the rest.
# How the values were obtained:
# Experiment in all cases: NCI-60 one-dose screen, 48 h (100 = growth as untreated, 0 = no growth, -100 = all killed)
# Conditions in all cases: 10 µM unless noted
# SR leukemia = test system: SR leukemia
# RPMI-8226 leukemia = test system: RPMI-8226 leukemia
# OVCAR-8 ovarian = test system: OVCAR-8 ovarian
# OVCAR-5 ovarian = test system: OVCAR-5 ovarian
# OVCAR-4 ovarian = test system: OVCAR-4 ovarian
# SK-OV-3 ovarian = test system: SK-OV-3 ovarian
# IGROV1 ovarian = test system: IGROV1 ovarian
# OVCAR-3 ovarian = test system: OVCAR-3 ovarian
# HS 578T breast = test system: HS 578T breast
# NCI/ADR-RES ovarian = test system: NCI/ADR-RES ovarian
# T-47D breast = test system: T-47D breast
# BT-549 breast = test system: BT-549 breast
# MDA-MB-435 melanoma = test system: MDA-MB-435 melanoma
# SW-620 colon = test system: SW-620 colon
# MCF7 breast = test system: MCF7 breast
# HCT-116 colon = test system: HCT-116 colon
# HCC-2998 colon = test system: HCC-2998 colon
# KM12 colon = test system: KM12 colon
SMILES,growth (SR leukemia),growth (RPMI-8226 leukemia),growth (OVCAR-8 ovarian),growth (OVCAR-5 ovarian) [%],growth (OVCAR-4 ovarian),growth (SK-OV-3 ovarian),growth (IGROV1 ovarian),growth (OVCAR-3 ovarian),growth (HS 578T breast),growth (NCI/ADR-RES ovarian),growth (T-47D breast),growth (BT-549 breast) [%],growth (MDA-MB-435 melanoma),growth (SW-620 colon),growth (MCF7 breast),growth (HCT-116 colon),growth (HCC-2998 colon),growth (KM12 colon)
C#CCOc1ccc(C2=NN(C)C3N=C(Cl)c4ncn(C)c4N23)cc1OCC#C (stereo unspecified),91%,92.4%,93.1%,82.6,102%,101%,102%,118%,99.9%,88.4%,77.4%,99.6,108%,93.6%,98.5%,93.3%,104%,102%
O=c1c(Cc2ccc(F)cc2)cc(-c2ccccc2)nn1C/C(=N/O)c1ccccc1,30.3%,25.6%,43.7%,66.9,41.5%,74.7%,47.3%,49.5%,73.8%,34.7%,11.8%,48.4,48.8%,58.7%,26.2%,35.1%,61.3%,34.7%
C=CCNc1ccc2c3c(cccc13)C(=O)N(CC=C)C2=O,74.8%,95.2%,96.3%,92,110%,103%,88.7%,107%,91.6%,92.8%,83%,98.4,109%,108%,34%,86.5%,106%,101%
OC1CSSC1Cn1cnc2c(Nc3ccc(F)c(Cl)c3)ncnc21 (stereo unspecified),3.55% (active),55.7%,96.5%,115,91.4%,107%,93.2%,68.5%,103%,93.3%,61.4%,119,63.8%,104%,45.7%,74.7%,96.4%,73.2%
COc1ccc(/C=C2/CCc3cc4ccc(OC)cc4[o+]c32)c(O)c1,-2.1% (active),14.1%,42.9%,115,75.9%,103%,9.32% (active),49.8%,75.3%,53.8%,67.2%,96.2,2.85% (active),11.9%,48.1%,-64.1% (active),64.3%,45.4%
COc1ccccc1NC(=O)n1c(=O)cc(C)c2ccc(O)cc21,118%,109%,106%,112,110%,100%,113%,113%,110%,107%,99.8%,107,105%,109%,101%,107%,95.9%,101%
Cc1cc(=O)oc2cc(Oc3nc(-c4ccccc4)cn4c(-c5ccccc5)cnc34)ccc12,54.5%,51%,61.6%,105,60.7%,63.1%,83.7%,76.6%,58.6%,45.4%,38.5%,82.6,72.1%,88.3%,50.5%,39.3%,81%,75.5%
O=C1/C(=C/c2ccc(-c3ccc(Cl)cc3)o2)SC(=S)N1CCc1ccc(O)cc1,24.5%,55.5%,16.4%,75.2,25.6%,44.8%,31.8%,24.1%,36.6%,77.3%,43.9%,64.6,19.7%,26.6%,77.9%,48.8%,89.6%,22.9%
O=C(c1ccc(F)cc1)C1CCN(CCn2c(=O)[nH]c3ccccc3c2=O)CC1,99.9%,104%,103%,99.9,109%,102%,111%,96.9%,108%,102%,102%,107,104%,102%,97.6%,110%,105%,104%
O=C(Nc1ccc(Oc2cccc(F)c2)c(Cl)c1)c1cnccn1,20.8%,18%,37.5%,56.6,44.5%,86%,40.5%,-17.8% (active),27.8%,9.06% (active),38.3%,59.9,-21.2% (active),22.7%,17.5%,32%,56.2%,30.3%
O=C1/C(=C/c2ccccc2)COc2ccc(O)cc21,17.6%,-16.5% (active),95.9%,104,99.5%,124%,105%,98.7%,107%,104%,80.7%,81.2,68.4%,53.1%,23.7%,51.9%,101%,41.4%
[2H]C([2H])([2H])Oc1c(F)cccc1/C=C/C(=O)/C=C(O)/C=C/c1cccc(F)c1OC([2H])([2H])[2H],94.8%,99.2%,87%,104,89.1%,117%,101%,108%,112%,92.4%,83.8%,97.6,94.9%,109%,74.5%,84.1%,112%,102%
Cn1cc(-c2csc(-c3cn(C)c4ccc(F)cc34)n2)c2cnccc21,-21.5% (active),-38.4% (active),5.3% (active),25.6,11.3%,107%,-24.7% (active),-57.4% (active),-34.2% (active),24.7%,-44.1% (active),84,-90.7% (active),-67.1% (active),-49.3% (active),-90.3% (active),-78.4% (active),0.588% (active)
NC(=N\N=C/c1ccc(Cl)cc1Cl)/C(N)=N\N=C/c1ccc(Cl)cc1Cl,51.1%,62.2%,76.6%,71.6,-34% (active),9.34% (active),15.8%,21.5%,33.2%,82.3%,10.8%,111,82.6%,63.4%,87%,21.9%,88.8%,84%
N#C/C(=C\c1cccc2cnccc12)N1N=NC2C=CC=CC21 (stereo unspecified),26.3%,18.8%,42.9%,51.8,25.2%,86.1%,27.9%,6.92% (active),24.2%,42.7%,23.8%,41.6,9.28% (active),13.1%,13.6%,14.2%,91.7%,43.5%
c1ccc(-c2cn3nc(-c4c[nH]c5ccccc45)sc3n2)cc1,21.7%,91.8%,93.3%,74.2,70.4%,80.4%,56.5%,86.1%,84.5%,84.3%,62.6%,91.3,26.5%,73.5%,59.1%,84.2%,89.6%,58.3%
Cc1ccc(-c2nnc(SCc3nc(N)nc(Nc4ccccc4F)n3)n2-c2ccccc2)cc1,92.4%,83.7%,88%,95.9,86.7%,102%,81.4%,102%,87.1%,98.2%,85%,97.9,99.6%,93.6%,94.9%,98.4%,126%,101%
